Data as given in PubChem BioAssay (Tox21).
Results filed as inconclusive are left out. The source made the active and inactive calls. Unless noted, the call rests on the fitted dose curve; in most records, active means well fitted curve in the direction sought with a large enough effect in the repeat runs; inconclusive means weak or mixed curves; inactive means no such curve, though single readings can be large; an effect the other way counts as inactive or inconclusive.

How the values were obtained:
[1] = target: Thyrotropin receptor (Homo sapiens) (UniProt P16473); test: qHTS assay to identify small molecule agonists of the thyroid stimulating hormone receptor (TSHR) signaling pathway (AID 1224843; calls by dose curve; further: nearly all actives have a fitted effect of over 45% in size)
How it was run: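 TSHR-expressing HEK293 cells (800 per well) were exposed to compounds for 30 min at room temperature. cAMP was then detected by HTRF competition with cAMP-d2 and anti-cAMP cryptate, read after 1 h at room temperature. Fifteen concentrations, triplicate.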

[2] = qHTS assay to identify small molecule agonists of the hypoxia (HIF-1) signaling pathway - cell viability counter screen (AID 1224844; calls by dose curve; further: nearly all actives have a fitted effect of over 50% in size)
How it was run: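 HRE-bla ME-180 cells, 2,000/well in 0.5% dialyzed FBS medium, treated 17 h at 37C with compounds. Viability read in the same wells as the bla reporter, by CellTiter-Glo luminescence after 30 min at room temperature.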

[3] = qHTS assay to identify small molecule agonists of H2AX (AID 1224845; active means well fitted activation curve with a large enough effect in the signal ratio in the repeat runs, not every such curve was filed as active; the % refers to the signal ratio)
How it was run: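 Wild-type CHO-K1 cells plated overnight, then exposed 3 hr at 37C to compounds at 15 concentrations (0.76% DMSO). Lysed, then HTRF anti-pH2AX(S139)-cryptate/anti-H2AX-d2 detection after 24 hr at room temperature; emissions 665 and 620 nm.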

[4] = qHTS assay to identify small molecule agonists of H2AX - cell viability counter screen (AID 1224847; calls by dose curve; further: top concentration of the series differs between compounds; nearly all actives have a fitted effect of over 30% in size)
How it was run: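 Compounds tested at 15 concentrations were incubated 3 hr at 37C with wild-type CHO-K1 cells; cellular ATP-based luminescence (CellTiter-Glo) indicated viability.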

[5] = qHTS RealTime-Glo MT Cell Viability Assay in HepG2 cells - 24 hour (AID 1224867); further: nearly all actives have a fitted effect of over 50% in size
How it was run: (§1)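 Tox21 10K library screened in qHTS format on HepG2 cells carrying RealTime-Glo reagents. Compounds were added after a 5 h preincubation, and the luminescent signal from continuous culture was measured repeatedly during 40 h treatment.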

[6] = qHTS RealTime-Glo MT Cell Viability Assay in HEK293 cells - 32 hour (AID 1224868); further: top concentration of the series differs between compounds; nearly all actives have a fitted effect of over 50% in size
How it was run: (§2)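 Luminescence generated by NanoLuc from substrate produced by living HEK293 cells served as the viability signal. Each value reflects the reading at its stated time point during continuous 40 h compound exposure at 37 C.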

[7] = A CellTox Green Cytotoxicity Assay to monitor cytotoxicity in HEK293 cells - 0 hour (AID 1224869); further: nearly all actives have a fitted effect of over 50% in size
How it was run: (§3)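 HEK293 cells, 600/well, were preincubated 5 hours and then exposed to compounds at 37 C for up to 40 hours. A cell-impermeant cyanine dye staining dead-cell DNA was read by fluorescence at 0, 8, 16, 24, 32 and 40 h time points.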

[8] = qHTS RealTime-Glo MT Cell Viability Assay in HepG2 cells - 40 hour (AID 1224870); further: nearly all actives have a fitted effect of over 50% in size
How it was run: (§4)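 HepG2 cells mixed with RealTime-Glo MT reagents (NanoLuc plus cell-permeant prosubstrate) were seeded at 600 cells/well, incubated 5 h at 37 C/5% CO2, then pinned with compounds in DMSO; nonlytic luminescence tracked viability during 40 h treatment.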

[9] = A CellTox Green Cytotoxicity Assay to monitor cytotoxicity in HEK293 cells - 40 hour (AID 1224871); further: nearly all actives have a fitted effect of over 45% in size
How it was run: as §3

[10] = qHTS RealTime-Glo MT Cell Viability Assay in HepG2 cells - 8 hour (AID 1224873); further: nearly all actives have a fitted effect of over 55% in size
How it was run: as §4

[11] = A CellTox Green Cytotoxicity Assay to monitor cytotoxicity in HEK293 cells - 24 hour (AID 1224875); further: nearly all actives have a fitted effect of over 45% in size
How it was run: as §3

[12] = A CellTox Green Cytotoxicity Assay to monitor cytotoxicity in HepG2 cells - 16 hour (AID 1224876); further: nearly all actives have a fitted effect of over 45% in size
How it was run: (§5)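 HepG2 cells, 600/well, preincubated 5 h with CellTox Green dye, then exposed to Tox21 compounds in DMSO at 37 C for up to 40 h. Dead-cell DNA fluorescence read at the indicated time point.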

[13] = qHTS RealTime-Glo MT Cell Viability Assay in HepG2 cells - 32 hour (AID 1224877); further: nearly all actives have a fitted effect of over 55% in size
How it was run: as §1

[14] = A CellTox Green Cytotoxicity Assay to monitor cytotoxicity in HepG2 cells - 24 hour (AID 1224878); further: nearly all actives have a fitted effect of over 45% in size
How it was run: as §5

[15] = qHTS assay to identify small molecule agonists of the hypoxia (HIF-1) signaling pathway (AID 1224846; active means well fitted activation curve with a large enough effect in the signal ratio in the repeat runs, not every such curve was filed as active; the % refers to the signal ratio)
How it was run: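 HRE-bla ME-180 beta-lactamase reporter cells in medium with 0.5% dialyzed FBS, pre-incubated 5 h then exposed to compounds 17 h at 37C, 5% CO2; reporter induction read with CCF4-AM FRET substrate.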

[16] = qHTS assay to identify small molecule antagonists of the estrogen related receptor (ERR) signaling pathway from Tox21 library (AID 1224848); further: nearly all actives have a fitted effect of over 50% in size
How it was run: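 Cells: ERR line, 2,000/well; 6 h preincubation 37 C/5% CO2. Cpd in DMSO via pin tool; 18 h, 37 C. ONE-Glo, 30 min RT, luminescence.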

[17] = qHTS assay to identify small molecule agonists of the estrogen related receptor (ERR) signaling pathway from Tox21 library (AID 1224849; calls by dose curve; further: nearly all actives have a fitted effect of over 15% in size); settings: ERR reporter cell line, ONE-Glo luciferase, 18 h; at 92.4 µM (top of the series) unless noted
How it was run: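 ERR reporter cells (NTP line) pre-incubated 6 hours at 37 C, then exposed to compounds for 18 hours at 37 C. ONE-Glo luciferase luminescence was read after 30 minutes at room temperature.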

[18] = qHTS RealTime-Glo MT Cell Viability Assay in HEK293 cells - 40 hour (AID 1224874); settings: RealTime-Glo luminescence; max response: stronger effect = lower value; further: nearly all actives have a fitted effect of over 50% in size
How it was run: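 600 cells/well were plated with the nonlytic NanoLuc/prosubstrate reagent, pre-incubated 5 h, then given 23 nL of compound in DMSO. Incubation at 37 C for 40 h, with luminescence from viable-cell-reduced substrate read repeatedly from 0 h.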

[19] = qHTS RealTime-Glo MT Cell Viability Assay in HEK293 cells - 16 hour (AID 1224872)
How it was run: as §2

[20] = A CellTox Green Cytotoxicity Assay to monitor cytotoxicity in HepG2 cells - 40 hour (AID 1224879); further: nearly all actives have a fitted effect of over 40% in size
How it was run: as §5
On the % scale 0 is the no-effect control and ±100 the full control effect.

Sequence of Thyrotropin receptor (Homo sapiens) (P16473 whole entry, looked up): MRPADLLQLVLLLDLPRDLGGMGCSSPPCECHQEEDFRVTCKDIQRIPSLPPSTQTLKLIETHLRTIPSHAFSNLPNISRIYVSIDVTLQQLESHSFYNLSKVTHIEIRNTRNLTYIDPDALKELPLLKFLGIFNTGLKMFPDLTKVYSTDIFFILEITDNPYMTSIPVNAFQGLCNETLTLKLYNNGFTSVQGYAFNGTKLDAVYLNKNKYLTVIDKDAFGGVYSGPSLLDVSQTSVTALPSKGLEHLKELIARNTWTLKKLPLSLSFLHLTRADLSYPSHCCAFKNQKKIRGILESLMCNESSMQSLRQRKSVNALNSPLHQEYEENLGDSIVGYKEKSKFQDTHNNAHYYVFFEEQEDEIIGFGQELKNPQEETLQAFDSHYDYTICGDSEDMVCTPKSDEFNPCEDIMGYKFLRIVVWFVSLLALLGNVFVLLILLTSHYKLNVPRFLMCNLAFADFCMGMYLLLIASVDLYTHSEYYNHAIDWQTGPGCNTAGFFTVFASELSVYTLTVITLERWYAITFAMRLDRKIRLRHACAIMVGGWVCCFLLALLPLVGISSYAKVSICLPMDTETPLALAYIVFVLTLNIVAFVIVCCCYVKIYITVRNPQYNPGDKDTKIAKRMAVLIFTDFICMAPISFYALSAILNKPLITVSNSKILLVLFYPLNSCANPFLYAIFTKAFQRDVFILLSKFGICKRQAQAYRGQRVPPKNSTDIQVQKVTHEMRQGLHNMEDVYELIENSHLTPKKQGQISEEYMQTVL

C=C(C)[C@H]1CN[C@H](C(=O)O)[C@H]1CC(=O)O
inactive: Potency [1] | Potency [2] | outcome [3] | Potency [4] | Potency [5] | Potency [6] | outcome [7] | Potency [8] | Potency [9] | outcome [10] | Potency [11] | Potency [12] | Potency [13] | Potency [14]

Oc1ccc(Cc2ccc(O)cc2)cc1
inactive: Potency [1] | Potency [2] | outcome [15] | Potency [4] | Potency [16] | activity change, positive = activation [17] 5.91% | Potency [5] | outcome [7] | Potency [8] | Potency [9] | outcome [10] | Potency [11] | Potency [12] | Potency [13] | Potency [14]

Brc1c(Br)c(Br)c(Br)c(Br)c1Br
inactive: activation [1] 1.42% [at 8.39 µM] | activity change, negative = cytotoxicity [2] -35.3% [at 6.97 µM] | activation [15] -0.641% [at 7.01 µM] | activity change, negative = cytotoxicity [4] -1.61% [at 14 µM] | activity change, negative = cytotoxicity [5] -11.6% [at 6.97 µM] | cytotoxicity [7] 20.1% [at 6.97 µM] | activity change, negative = cytotoxic [8] -3.64% [at 6.97 µM] | cytotoxicity increase [9] 4.32% [at 6.97 µM] | viability change, negative = cytotoxic [10] -1.77% [at 6.97 µM] | max response [18] 23.1% | activity change [11] 5.24% [at 6.97 µM, stronger effect = higher value] | cytotoxicity increase [12] -7.6% [at 6.97 µM] | activity change, negative = cytotoxic [13] -8.23% [at 6.97 µM] | cytotoxicity [14] -0.215% [at 6.97 µM]

C[C@H](N)C(=O)c1ccccc1
inactive: Potency [1] | Potency [2] | Potency [4] | Potency [5] | Potency [6] | outcome [7] | Potency [8] | Potency [9] | Potency [19] | outcome [10] | max response [18] -10.2% | Potency [11] | Potency [12] | Potency [13] | Potency [14]

CCN(CCO)CCn1c(Cc2ccccc2)nc2c1c(=O)n(C)c(=O)n2C
inactive: Potency [1] | Potency [2] | outcome [15] | Potency [4] | Potency [16] | activity change, positive = activation [17] -1.48% [at 42.5 µM] | Potency [5] | Potency [6] | outcome [7] | Potency [8] | Potency [9] | Potency [19] | outcome [10] | Potency [11] | Potency [12] | Potency [13] | Potency [14] | Potency [20]

CCCCCCC(=O)CCCCCC/C=C/C[C@@H](O)[C@H](O)[C@@](N)(CO)C(=O)O
inactive: activation [1] -1.25% [at 19 µM] | activity change, negative = cytotoxicity [2] 0.46% [at 15.8 µM] | activity change, negative = cytotoxicity [4] -0.19% [at 31.6 µM] | activity change, negative = cytotoxicity [5] 0.745% [at 15.8 µM] | activity change, negative = cytotoxic [6] 2.61% [at 15.8 µM] | cytotoxicity [7] 0.947% [at 15.8 µM] | activity change, negative = cytotoxic [8] 0.839% [at 15.8 µM] | cytotoxicity increase [9] -5.02% [at 15.8 µM] | activity change, negative = cytotoxicity [19] -2.21% [at 15.8 µM] | viability change, negative = cytotoxic [10] 1.7% [at 15.8 µM] | max response [18] 2.74% | activity change [11] -5.64% [at 15.8 µM, stronger effect = higher value] | activity change, negative = cytotoxic [13] 0.443% [at 15.8 µM] | cytotoxicity [14] -14.9% [at 15.8 µM]

Cc1ccc2c(c1)C1CN(C)CCC1N2 (centres undefined)
inactive: activation [1] 15.7% [at 19 µM] | activity change, negative = cytotoxicity [2] -1.4% [at 15.8 µM] | activation [15] 0.38% [at 15.8 µM] | activity change, negative = cytotoxicity [4] -2.09% [at 31.6 µM] | activity, negative = inhibition [16] 10.8% [at 19 µM] | activity change, positive = activation [17] 6.1% [at 19 µM] | activity change, negative = cytotoxicity [5] -2.75% [at 15.8 µM] | activity change, negative = cytotoxic [6] 0.479% [at 15.8 µM] | cytotoxicity [7] -0.0492% [at 15.8 µM] | activity change, negative = cytotoxic [8] 2.24% [at 15.8 µM] | cytotoxicity increase [9] -9.63% [at 15.8 µM] | activity change, negative = cytotoxicity [19] -1.2% [at 15.8 µM] | viability change, negative = cytotoxic [10] -2.24% [at 15.8 µM] | max response [18] 2.17% | activity change [11] 0.918% [at 15.8 µM, stronger effect = higher value] | cytotoxicity increase [12] 12.2% [at 15.8 µM] | activity change, negative = cytotoxic [13] -0.204% [at 15.8 µM] | cytotoxicity [14] 11.8% [at 15.8 µM] | cytotoxicity increase [20] 15.6% [at 15.8 µM]

O=c1[nH]c2ccccc2o1
inactive: Potency [1] | Potency [2] | Potency [4] | Potency [16] | activity change, positive = activation [17] -3.64% | Potency [5] | Potency [6] | outcome [7] | Potency [8] | Potency [9] | Potency [19] | outcome [10] | max response [18] -0.283% | Potency [11] | Potency [12] | Potency [13] | Potency [14]

CC(C)c1ccc(O)cc1
inactive: Potency [1] | Potency [2] | outcome [15] | Potency [4] | Potency [16] | activity change, positive = activation [17] -0.432% | Potency [5] | Potency [6] | outcome [7] | Potency [8] | Potency [9] | Potency [19] | outcome [10] | max response [18] 0.569% | Potency [11] | Potency [12] | Potency [13] | Potency [14] | Potency [20]

CC(=NC#N)N(C)Cc1ccc(Cl)nc1
inactive: Potency [1] | Potency [2] | outcome [15] | Potency [4] | Potency [5] | Potency [6] | outcome [7] | Potency [8] | Potency [9] | Potency [19] | outcome [10] | max response [18] 8.58% | Potency [11] | Potency [12] | Potency [13] | Potency [14] | Potency [20]

O=C(CCl)NCO
inactive: Potency [1] | Potency [2] | outcome [15] | Potency [4] | Potency [16] | activity change, positive = activation [17] 7.02% | Potency [5] | Potency [6] | outcome [7] | Potency [8] | Potency [9] | outcome [10] | Potency [11] | Potency [12] | Potency [13] | Potency [14] | Potency [20]

ClCCCCCCCl
inactive: Potency [1] | Potency [2] | Potency [4] | Potency [5] | Potency [6] | outcome [7] | Potency [8] | Potency [9] | Potency [19] | outcome [10] | max response [18] 5.82% | Potency [11] | Potency [12] | Potency [13] | Potency [14]

CCOC(=O)C(SP(=S)(OC)OC)c1ccccc1 (centres undefined)
inactive: Potency [1] | Potency [2] | outcome [15] | Potency [16] | activity change, positive = activation [17] -11.8% | Potency [5] | Potency [6] | outcome [7] | Potency [8] | Potency [9] | Potency [19] | outcome [10] | max response [18] -6.34% | Potency [11] | Potency [12] | Potency [13] | Potency [14]

CC1NCCOC1c1ccccc1 (centres undefined)
inactive: Potency [1] | Potency [2] | outcome [15] | Potency [4] | Potency [16] | activity change, positive = activation [17] 0.163% [at 42.5 µM] | Potency [5] | Potency [6] | outcome [7] | Potency [8] | Potency [9] | outcome [10] | max response [18] 4.25% | Potency [11] | Potency [12] | Potency [13] | Potency [14] | Potency [20]
